This note sets out measurements from PubChem BioAssay AID449762 (Southern Research Specialized Biocontainment Screening …, 2010).

For orientation: inhibition means the change of the read-out against control, counted positive when it falls.

Structures are written as SMILES. Among all 330,000 compounds or so, about 1,900 (0.58%) were called active. Inconclusive results (about 4%) are left out. These entries were drawn from the full list. Potency and affinity values are given separately. Unmarked numbers belong to inactive results. No stated cut-off is given here; in the data, inconclusive means inhibition above about 70% without an active follow-up result; inactive means below that.

This experiment is described as follows: M. tuberculosis growth inhibition, HTS (AID 449762).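 Further: bacterial growth assessed after seven days of incubation.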 As to conditions: M. tuberculosis H37Rv growth inhibition, 7H9 media; at 25 µM; active compounds read high.
Consider `O=C(CCSc1nnc2ccccn12)Nc1ccc2c(c1)OCO2`, for which the inhibition was -0.07%.
Regarding `COc1ccc(OC)c(S(=O)(=O)Nc2cc(Cl)cc(Cl)c2)c1`, the inhibition was -2.29%.
With `CN1/C(=C\C(=S)NC(=O)c2ccccc2Cl)C(C)(C)c2ccccc21` the figure was -5.96%.
For `CC(C)C(=O)NC(=S)/C=C1/N(C)c2ccccc2C1(C)C` the value was 2.15%; for `Cc1cccc(NS(=O)(=O)c2csc(C(N)=O)c2)c1C`, -0.04%.
As for `Cc1ccc(CC(=O)Nc2cc(C)ccn2)cc1`, the inhibition was 3.78%.
For `CC1Sc2ccc(S(=O)(=O)CCC(=O)Nc3ccccc3Cl)cc2NC1=O` (stereo not drawn) the value was 0.85%; for `CCOC(=O)C1CCN(CC(O)COc2ccc(C(C)=O)cc2)CC1` (stereo not drawn), -0.99%; for `CCOC(=O)C1CCN(CC(O)COc2ccc(C(=O)CC)cc2)CC1` (stereo not drawn), -15.2%.
Regarding `COC(=O)c1ccc(CNC(=O)COC(=O)c2cccs2)cc1`, the inhibition is 12.5%.
Turning to `COc1ccc(/C=C2\N=C(C)N(c3ccc4ccccc4c3)C2=O)cc1OC`, the inhibition is 4.18%.
Take `COc1ccccc1-c1nnc(NC(=O)c2ccc(S(=O)(=O)N3CCOCC3)cc2)o1`: the inhibition is 43.3%.
`COc1cc(-c2nnc(NC(=O)c3ccc(S(=O)(=O)N4CCOCC4)cc3)o2)cc(OC)c1OC`: the inhibition was 5.07%.
For `CCCN(CC(=O)Nc1ccccc1OC)C(=O)c1ccccn1` the value was 0.49%.
For `C=CCN1C(=O)c2ccc(C(=O)N(C)CC(=O)Nc3cccc(F)c3)cc2C1=O`, the inhibition is 0%.
For `CCOC(=O)c1c(C)[nH]c(C(=O)OCC(=O)NCc2ccc(OC)c(OC)c2)c1C`, the inhibition is 3.95%.
With `COc1ccc(C)cc1Nc1n[n+](-c2ccccc2)c(-c2cc(OC)c(OC)cc2Br)s1` the figure was 62.1%; with `COc1ccc(C)cc1Nc1n[n+](-c2ccccc2)c(-c2cccc(Cl)c2Cl)s1`, 60%; with `COC(=O)C1=C(C(=O)OC)[C@@H]2N(C)c3ccc(OC)cc3[C@@]23C[C@@H](C(=O)OC)N(C(=O)CC(C)C)C3=N1`, -3.14%.
Take `O=C(C1=C(O)C(=O)N(Cc2ccco2)C1c1ccccc1F)c1cccs1` (stereo not drawn): the inhibition is 12.7%.
Regarding `Cc1cc(C)n(-c2ccc(F)cc2CN2CCN(C3CCCC3)C(CCO)C2)n1` (stereo not drawn), the inhibition was 8.29%.
With `C=C(C)C1CC=C(CN2CC(C)OC(C)C2)CC1` (stereo not drawn) the figure was -4.9%; with `C=C(C)C1CC=C(CN2CCC(O)CC2)CC1` (stereo not drawn), -0.8%.
Consider `CCOC(=O)c1c(/N=C/N(C)C)sc(/C=N/Nc2ccccc2)c1-c1ccc(Cl)cc1`, for which the inhibition was 69%.
For `CCOC(=O)c1c(/N=C/N(C)C)sc(/C=N/Nc2ccccc2)c1-c1ccccc1` the value was 4.1%.
Turning to `CN(CC(=O)NCc1ccccc1)S(=O)(=O)c1cnc[nH]1`, the inhibition is 2.4%.
With `Cc1cc(C)cc(OCC(=O)OCC(=O)NC2CCCCCC2)c1` the figure was 2.47%.
For `CSc1ncnc2c1cnn2-c1ccc(C)cc1C` the value was 6.4%; for `Cc1ccc(-n2ncc3c(SCC(=O)Nc4cc(C)on4)ncnc32)c(C)c1`, -4.04%; for `O=C(NCc1cccnc1)C1CCCN(S(=O)(=O)c2ccc(Cl)cc2)C1` (stereo not drawn), -6.29%.
Turning to `O=[N+]([O-])c1cc(-c2nnc(N3CCOCC3)c3ccccc23)ccc1N1CCOCC1`, the inhibition was 0.47%.
For the compound `Cc1ccc(NC(=O)CCc2c[nH]c3ccccc23)nc1`, the inhibition was 1.19%.
For `Cc1ccnc(NC(=O)CCCc2c[nH]c3ccccc23)c1` the value was -0.54%.
With `O=C(CN(C(=O)CSc1nc2ccccc2o1)c1ccccc1)NC1CCCCC1` the figure was -0.41%; with `CNc1c(C(=O)O)ccc2c1C(=O)c1ccccc1C2=O`, 9.33%; with `COc1ccc2c(c1O)C(=O)c1ccccc1C2=O`, -7.89%.
With `CCc1nc(SCC(=O)Nc2ccnc3ccccc23)n[nH]1`, the inhibition is -7.48%.
With `Cc1cc(=O)oc2cc(Oc3ccc([N+](=O)[O-])cc3[N+](=O)[O-])ccc12` the figure was 50.5%; with `Cc1c(C)c2ccc(Oc3ccc([N+](=O)[O-])cc3C(F)(F)F)c(C)c2oc1=O`, 7.78%; with `CN(c1ccccc1)S(=O)(=O)c1ccc(C(=O)OCC(=O)NC(N)=O)cc1`, 1%.
On to `COc1ccc(-c2c(C(=O)O)c(C(=O)O)c3n2CCC3)cc1`, for which the inhibition is 0.3%.
For `Cc1ccc(CSc2ncn(-c3ccccc3)n2)cc1` the value was -2.76%; for `CC(C)(C)c1ccc(NC(=O)CCNC(=O)c2ccco2)cc1`, 1.96%; for `Cc1cc(C)c(S(=O)(=O)Nc2ccc(Cl)cn2)c(C)c1`, 2.9%.
Take `CCN(CC(=O)Nc1ccccc1OC)C(=O)CCOc1ccc(C(C)(C)C)cc1`: the inhibition was -2.92%.
As to `O=[N+]([O-])c1cc(S(=O)(=O)N2CCCCC2)ccc1NCCN1CCOCC1`, the inhibition is -0.42%.
With `O=C(Nc1cccc(-c2ccc(N3CCCCC3)nn2)c1)C(F)(F)F` the figure was 5.09%.
With `CCC(=O)Nc1cccc(-c2ccc(N3CCCCC3)nn2)c1` the figure was 2.67%.
With `COc1cccc(C(=O)/C=C/Nc2ccc(S(=O)(=O)Nc3nc(C)cc(C)n3)cc2)c1`, the inhibition is 1.1%.
For `O=C1NC[C@H](c2ccccc2)N(CCc2cc(C(F)(F)F)cc(C(F)(F)F)c2)C1=O`, the inhibition is 2.8%.
With `FC(F)(F)c1cc(CCN2C(=S)NC[C@@H]2c2ccccc2)cc(C(F)(F)F)c1` the figure was -1.12%; with `CN(C)S(=O)(=O)c1cccc(NC(=O)c2ccc(OC(F)(F)F)cc2)c1`, 5.44%.
Turning to `O=C(O)C1=C[C@H](c2coc3ccccc3c2=O)C[C@H](OCCCCO)O1`, the inhibition is -1.88%.
As to `CCOC(=O)N1CCN(C(=O)/C(=C/c2ccc(OC)cc2)NC(=O)c2ccccc2)CC1`, the inhibition is 1.93%.
On to `Cc1cc(Cl)ccc1NC(=O)CN1CCC(C(O)(c2ccccc2)c2ccccc2)CC1`, for which the inhibition is 46%.
With `O=C(CN1CCC(C(O)(c2ccccc2)c2ccccc2)CC1)Nc1cc(Cl)ccc1Cl` the figure was 54.5%; with `COCCCNC(=O)c1ccc(-c2csc(C)n2)cc1`, 2.89%.
Consider `Cc1ccc(NC(=O)CN2CCOCC2)cc1S(=O)(=O)N1CCCCC1`, for which the inhibition was -0.79%.
